# PubChem BioAssay AID449762 (Southern Research Specialized Biocontainment Screening …, 2010)
# Screen size: about 330,000 compounds; about 1,900 (0.58%) were called active. Not shown: some 4% with an inconclusive outcome. These entries were drawn from the full list. Results with a measured potency or affinity are listed apart. A number with no mark means an inactive call. Rule as the data show it: inconclusive = inhibition above about 70% without an active follow-up result; inactive = below that.
# Assay: M. tuberculosis growth inhibition, HTS (AID 449762);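 also: bacterial growth assessed after seven days of incubation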
# Conditions: M. tuberculosis H37Rv growth inhibition, 7H9 media; at 25 µM; hits give high values
row,Compound,inhibition [%]
1,O=C1CCCCC(=O)N(c2ccccc2)c2ccccc21,4.12
2,O=C1CC(=O)N(c2ccccc2)c2ccccc21,8.88
3,COC(=O)c1ccsc1NC(=O)CCS(=O)(=O)c1ccc(Cl)cc1,-2.4
4,CCCCNC(=O)CSc1nc2c(sc(=S)n2-c2cc(Cl)ccc2OC)c(=O)[nH]1,2.82
5,CCOc1ccc(OCCC(=O)OCC(=O)Nc2ccc(N3CCOCC3)cc2)cc1,8.74
6,C=CCNCc1ccccc1[N+](=O)[O-],15
7,Cc1c(C#N)c2ncnc(-c3ccccc3)c2n1-c1ccccc1,-23.1
8,COc1cccc2c1-c1c(O)cccc1C2=O,6.4
9,COC(=O)c1cc(C#N)c(=O)[nH]c1C,4.68
10,O=C(CSc1c(Cl)cccc1Cl)N1CCC(c2nc3ccccc3s2)CC1,6.33
11,O=C(CSc1ccc(F)cc1)N1CCC(c2nc3ccccc3s2)CC1,3.87
12,CN1CCC(OC(=O)COc2ccccc2)CC1,-3.85
13,Cc1ccc2c(c1)N(C(=O)CCC(=O)N1CCOCC1)CCO2,-0.82
14,O=S(=O)(Nc1ccccn1)c1cccs1,-1.52
15,O=S(=O)(c1cccs1)n1cccn1,0.03
16,Cc1nc2ccc(NC(=O)c3ccc(S(=O)(=O)N(C)C)cc3)cc2s1,3.86
17,COc1ccccc1N(C)S(=O)(=O)c1ccc(C(=O)Nc2ccncc2)cc1,6.47
18,COc1ccc(N2CCN(S(=O)(=O)CCNC(=O)/C=C/c3ccccc3)CC2)cc1,7.56
19,O=C(COC(=O)C1CC2CCCC(C1)C2=O)NNC(=O)c1ccccc1Br (stereo not drawn),-3.73
20,O=C(COC(=O)C1CC2CCCC(C1)C2=O)NC(=O)c1ccccc1 (stereo not drawn),-2.77
21,Cc1nn(CC(O)c2ccccc2)c(C)c1Br (stereo not drawn),-6.52
22,CCC(=O)Nc1nc2ccccc2n1CCN(C)C,-8.02
23,CCCn1c(NC(=O)c2ccccc2)nc2ccccc21,-7.04
24,CCn1c(NC(C)=O)nc2ccccc21,31.6

row,Compound,inhibition [%]
1,O=C(Nc1nc2ccccc2n1Cc1ccc(Cl)cc1)c1ccco1,50.9
2,O=C(CSCc1ccc(Cl)cc1)Nc1ccc(S(=O)(=O)N2CCCCCC2)cc1,1.03
3,CC1CCCC(NC(=O)CSc2nncs2)C1C (stereo not drawn),-10.3
4,CCC(=O)c1ccc(OCC(=O)Nc2nc(-c3cccnc3)cs2)cc1,24.3
5,COC1=CC2[C@@H]3Cc4ccc(OC)c(O)c4[C@]2(CCN3C)CC1=O (stereo partly drawn),6.39
6,CC(C)=CCC/C(C)=C/CNC(=O)CC1C[C@H](C(=O)N2CCCCC2)[C@@]2(C)c3[nH]c4ccccc4c3CCN2C1=O (stereo partly drawn),-1.03
7,Cc1cccc(NC(=O)C2Cc3ccccc3O/C2=N\O)c1 (stereo not drawn),0.7
8,CC(C)C(=O)N[C@H]1CCC2C3CC=C4C[C@@H](O)CC[C@]4(C)C3CC[C@@]21C (stereo partly drawn),4.73
9,CN(C)CCN[C@H]1CCC2C3CC=C4C[C@@H](O)CC[C@]4(C)C3CC[C@@]21C (stereo partly drawn),1.3
10,CCCCn1c(N)c(N(CC(C)C)C(=O)CCCc2nc3ccccc3c(=O)[nH]2)c(=O)[nH]c1=O,0.43
11,Cc1cc(NC(=O)CCC(=O)N(CC(=O)NC2CCCC2)c2ccc3c(c2)OCCO3)no1,-6.7
12,CCC(=O)Nc1c2c(nn1-c1ccc(OC)cc1)CSC2,1.36
13,COc1ccc(-n2nc3c(c2NC(=O)CCCl)CSC3)cc1,5.23
14,CC(=O)n1cc(CO)c2ccccc21,-8.42
15,CC(=O)N(c1ccc(Cl)cc1)c1cn(C(C)=O)c2ccccc12,8.81
16,COc1ccccc1N1CCN(C(=O)CCCn2nc(C)c([N+](=O)[O-])c2C)CC1,2.97
17,CCOc1ccc(C(=O)Nn2cnnc2)cc1,7.03
18,O=C(N/N=C/c1sc(=O)[nH]c1-[n+]1ccccc1)c1ccccc1[O-],-8.63
19,CCOc1ccc(N2CC(=O)N(c3ccc(OCC)cc3)CC2=O)cc1,-4.6
20,CCOc1ccc(N2C(=O)CNC2=S)cc1,0.76
21,O=C(COc1ccc(Br)cc1)c1ccc2c(c1)CCCC2,2.77
22,COc1cc(CN2CCC(n3nccc3NC(=O)c3ccccc3OC)CC2)ccc1F,7.24
23,COc1cc(NC(=O)CN2CCN(c3ccccc3O)CC2)c(C)cc1[N+](=O)[O-],-10.9
24,Cc1ccc(COc2ccsc2-c2n[nH]c(=S)n2C)cc1,-10.5
